# Laboratory results: PubChem BioAssay AID2016 (NMMLSC, 2009)
# In all, about 330,000 compounds went through this assay and about 1,700 (0.52%) were called active.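 The calls were made as follows: active = GFP response versus DMSO above a set limit, roughly screen mean plus 3 SD (cut at about 180% in these data); inconclusive = fewer than 70 cells counted for a yeast strain; inactive = the rest.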 This excerpt belongs to a sample that is enriched for actives.
# Test: TOR pathway GLN3 branch reporter MEP2-GFP changes – S. cerevisiae, multiplex flow cytometry, MLPCN library, primary screen (AID 2016);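 also: median GFP fluorescence of the barcode-gated MEP2-GFP cells per well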
# Conditions: S. cerevisiae MEP2-GFP strain, 3 h, at 10 µM, hits give high values, 100% = DMSO control level
row,Structure (SMILES),GFP response vs DMSO
1,CCN(CC)Cc1csc2ccc(Br)cc12,200% (active)
2,CCN(CCCNC(=O)CSc1cc(=O)n(C)c2cc(Cl)ccc12)Cc1ccccc1,102% (inactive)
3,CCOC(=O)c1nnn(-c2nonc2-n2cccc2)c1CN1CCOCC1,92.2% (inactive)
4,O=C(NC1CCCC1)C(=O)c1c[nH]c2ccccc12,90.7% (inactive)
5,CCOC(=O)Cc1csc(NC(=O)CN(C)S(=O)(=O)c2ccc3c(c2)CCC(=O)N3)n1,96% (inactive)
6,NC1=NC(c2ccc([N+](=O)[O-])cc2)N(c2ccc(F)cc2)C(N)=N1 (centres undefined),107% (inactive)
7,O=C(CN1C(=O)c2cccnc2Oc2ccc(Cl)cc21)Nc1ccc(F)cc1,105% (inactive)
8,C/C(=N\NC(=O)c1ccc2ccccc2c1)c1cccnc1,91.2% (inactive)
9,O=C(OCC(=O)N1CCCCCC1)c1ccc(Cl)nc1,105% (inactive)
10,COc1ccccc1NS(=O)(=O)c1ccc(C)c(C(=O)NCC(c2ccco2)N(C)C)c1 (centres undefined),104% (inactive)
11,CCN(CCn1cccn1)C(=O)CC1C(=O)NCCN1Cc1cccc(OC)c1OC (centres undefined),100% (inactive)
12,CC(C)Cn1cnc2c1c(=O)n(CC(=O)NN)c(=O)n2Cc1ccccc1,97.4% (inactive)
13,C=CCN1CC(C)/C(=N\O)CC1C (centres undefined),93.2% (inactive)
14,O=C(CNC(=O)[C@@H]1Cc2ccccc2CN1)NC1CCCCC1,99.4% (inactive)
15,COc1cc(Cl)c(C)cc1NC(=O)CSc1nnc(CN2CCCC2)o1,105% (inactive)
16,COc1ccccc1CN1CCN(Cc2cc(OC)c(OC)cc2OC)CC1,114% (inactive)
17,COCCn1c(C)cc(C(=O)CSc2nnc(C3CC3)n2C2CC2)c1C,101% (inactive)
18,CCOC(=O)N1CCN(C(=O)CNC(=O)Cc2ccc(Cl)cc2)CC1,106% (inactive)
19,CCOc1ccc(Br)cc1CSC(=N)N,103% (inactive)
20,CC(=O)Nc1ccc(NC(=O)CS(=O)(=O)c2cn(CC(=O)N3CCCCC3)c3ccccc23)cc1,95.1% (inactive)
21,CCN1CCN(C(=O)N[C@@H](C(=O)N[C@@H]2C(=O)N3C(C(=O)O)=C(CSc4nnnn4C)CS[C@H]23)c2ccc(O)cc2)C(=O)C1=O,94.9% (inactive)
22,Cc1ccc(N(C(=O)CNC(=O)c2ccco2)C(C(=O)NC2CCCC2)c2ccncc2)cc1 (centres undefined),359% [may fluoresce violet] (active)

row,Structure (SMILES),GFP response vs DMSO
1,CC1(C)Cc2c(sc3nc(SCC(=O)NCc4ccccc4)n(-c4ccccc4)c(=O)c23)CS1,107% (inactive)
2,CCOC(=O)C(C)n1cnc2c(nnn2-c2ccc(F)cc2)c1=O (centres undefined),98.2% (inactive)
3,COc1ccccc1C(=O)NCC(=O)OCC(=O)Nc1nnc(-c2ccccc2)o1,99.7% (inactive)
4,CC(NC(=S)NC1CCCCC1)C(c1ccccc1)N1CCOCC1 (centres undefined),99.2% (inactive)
5,Cc1ccccc1S(=O)(=O)Cc1ccc(C(=O)NCCN2CCCCC2C)o1 (centres undefined),460% [may fluoresce violet] (active)
6,Cc1cc(C=O)c(C)n1-c1ccc(NC2CCCCC2)c([N+](=O)[O-])c1,101% (inactive)
7,Cc1cc(=O)oc2cc(NC(=O)C3CC(=O)N(Cc4ccccc4)C3)ccc12 (centres undefined),559% [may fluoresce violet] (active)
8,COc1cc(CN2CCCC(C(=O)c3ccc(SC)cc3)C2)cc(Cl)c1O (centres undefined),596% [may fluoresce violet] (active)
9,Cn1sc(=O)c2cc(S(=O)(=O)NC3CC3)ccc21,626% [may fluoresce violet] (active)
10,COc1ccc(NC(=O)CN(C)C(=O)CC2CCCCC2)cc1,102% (inactive)
11,COc1ccc(CNC(=O)C2CCN(C(=O)c3ccccc3)CC2)cc1,96.9% (inactive)
12,O=C1N=C(N2CCOCC2)CS1,99.2% (inactive)
13,O=C1N(Cc2ccc3c(c2)OCO3)c2ccccc2C1(O)c1c[nH]c2ccccc12 (centres undefined),104% (inactive)
14,C=CCNC(=O)C12CC3CC(C1)CC(C(=O)NCC=C)(C3)C2,106% (inactive)
15,C[n+]1ccc(/C=C/c2c[nH]c3ccccc23)cc1,403% (active)
16,CN(c1ccccc1)c1ccc(/C=c2\s/c(=C(/C#N)C(=O)C(C)(C)C)n(Cc3ccco3)c2=O)cc1,343% (active)
17,COc1cccc(NC(=O)C(Sc2nnnn2C)c2ccccc2)c1 (centres undefined),100% (inactive)
18,CCOc1ncccc1C(=O)OCC(=O)N1c2ccccc2CC1C (centres undefined),92.2% (inactive)
19,COc1cc(COCC(O)CN2CCN(Cc3ccc4c(c3)OCO4)CC2)cc(OC)c1OC (centres undefined),100% (inactive)
20,COCCOC(=O)C1=C(C)NC(=O)NC1c1cc2c(cc1Br)OCO2 (centres undefined),95.2% (inactive)
21,NC(=O)c1nsc(C(=O)N(CCCN2CCOCC2)C(C(=O)NC2CCCCC2)c2ccc(Cl)cc2)c1N (centres undefined),238% [may fluoresce violet] (active)
22,O=C(N/N=C/c1cccnc1)c1ccc(NC(=O)c2ccc(F)cc2)cc1,99.6% (inactive)
